Bioassay records (PubChem)
The full list was thinned out, with hits kept by preference.
BL2 CD40 inh = CD40 pathway inhibition in BL2 cells. actives 0.94% (n = 83,000). inhibition, % at 10 µM. BL2 NF-kB luciferase reporter, CD40L-induced, 4 h;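 active = mean inhibition of at least 50% with a set share of replicates also reaching that level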;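 note: 0% = neutral control wells and 100% = IKK inhibitor VII at 50 µM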
An asterisk follows results filed as active; i = inactive; [ ] = another dose, or the depositor's remark.

SMILES	BL2 CD40 inh
OC(COC(c1ccc(F)cc1)c1ccc(F)cc1)CN1CCCC1 (stereo not given)	6
COc1cc(C(=O)CCN2CCC(c3ccccc3)C2)cc(OC)c1OC (stereo not given)	45*
CC(=O)N(C)C[C@@H]1Oc2ccc(N)cc2C(=O)N(C)C[C@@H]1C	4
Cc1noc(C)c1S(=O)(=O)Nc1ccc2c(c1)C(=O)N([C@H](C)CO)C[C@H](C)[C@H](CN(C)C(=O)Nc1cccc3ccccc13)OCCCC[C@@H](C)O2	-10[25 µM]
C[C@H]1CN([C@@H](C)CO)C(=O)c2cccc(NC(=O)c3nc4ccccc4s3)c2O[C@H]1CN(C)Cc1ccc(C(=O)Nc2ccccc2N)cc1	-75
CC(=O)N1C[C@@H]2C(c3ccc(Br)cc3)[C@H](C1)N2C(C)=O (stereo not given in full)	-3
COc1ccc(-c2ccc3c(c2)[C@H]2[C@H](CCN2C(=O)C2CC2)[C@@H](CO)N3C)cc1	53*
CC(=O)N(C)C[C@H]1Oc2ccccc2CC(=O)N(C)C[C@H]1C	-3
C[C@H](CO)N1C[C@H](C)[C@H](CN(C)C(=O)c2ccc(F)cc2)OCc2ccccc2-c2c(n(C)c3ccccc23)C1=O	11
COc1ccc2c3c([nH]c2c1)[C@H](CO)N(Cc1ccc(Cl)cc1)CC31CN(S(C)(=O)=O)C1	14[25 µM]
C/C=C/c1ccc([C@H]2[C@@H](CO)N(CC3CCCCC3)[C@@H]2CNC(C)C)cc1	-6[25 µM]
Cc1ccc(-c2ccc(C3[C@@H]4CN(Cc5ccccc5)C[C@H]3N4)cc2)cc1 (stereo not given in full)	3[25 µM]
CCCNC(=O)N1[C@H](C#N)[C@@H](c2ccc(C#Cc3cccc(F)c3)cc2)[C@@H]1CO	-1[25 µM]
N#C[C@H]1[C@@H](c2ccc(C#CC3CCCCC3)cc2)[C@@H](CO)N1C(=O)Nc1ccc(F)cc1	62*[25 µM]
CC(C)NC(=O)Nc1ccc2c(c1)C(=O)N(C)C[C@H](C)[C@@H](CN(C)C(=O)NC(C)C)O2	4
COCC(=O)N1[C@H](C#N)[C@H](c2ccc(C#Cc3ccccc3F)cc2)[C@@H]1CO	-40[25 µM]
COc1ccc(Cl)c2sc(N(CCN(C)C)C(=O)CCS(=O)(=O)c3ccc(C)cc3)nc12	12
COc1ccc2c3c(n(C)c2c1)[C@@H](CO)N(C(=O)C1CCCC1)CC31CN(C(=O)Nc2cccc(F)c2)C1	-49
C[C@@H]1CC=CC[C@@H](c2ccccc2)NC(=O)[C@@H](C)N(C)C(=O)c2ccccc2O1 (mixture of isomers)	10[25 µM]
Cc1cc(C=O)c(C)c2c1[nH]c1ccccc12	10
C[C@@H]1CN([C@H](C)CO)C(=O)c2cccc(NS(=O)(=O)c3ccc(Cl)cc3)c2O[C@H]1CN(C)Cc1ccc(C(=O)Nc2ccccc2N)cc1	-37[25 µM]
O=C(CCN1CCC(c2ccccc2)C1)c1ccccc1 (stereo not given)	5
CCCNc1ccc2ncc(Br)n2n1	36
CC(=O)[C@@]1(O)CCC2C3CC[C@H]4C[C@@H](O)CC[C@]4(C)C3CC[C@@]21C (stereo not given in full)	-4
CN1c2ccc(-c3ccc(F)cc3)cc2[C@H]2[C@H](CCN2S(=O)(=O)c2cccc(F)c2)[C@@H]1CO	14[25 µM]
SMILES	BL2 CD40 inh
O=S(=O)(c1ccccc1)N1CC2(C1)[C@H](c1ccccc1)[C@@H](CO)N2CC1CCOCC1	-10[25 µM]
CC(=O)Nc1cccc2c1O[C@@H](CN(C)C(=O)NC(C)C)[C@@H](C)CN(C)C2=O	6
CC(C)NC(=O)N(C)C[C@H]1Oc2ccc(N(C)C)cc2CC(=O)N(C)C[C@H]1C	0
COc1ccc(NC(=O)N2CCCCN3[C@H](CO)[C@@H](c4ccc(C#Cc5ccccn5)cc4)[C@H]3C2)cc1	-12
CNC[C@@H]1Oc2ccc(N(C)C)cc2C(=O)N(C)C[C@H]1C	8
N#C[C@H]1[C@@H](c2ccc(C#CC3CCCCC3)cc2)[C@H](CO)N1C(=O)Nc1ccc(F)cc1	55*[25 µM]
COc1ccc(C#Cc2ccc([C@@H]3[C@@H](CO)N4CCCCN(C)C[C@H]34)cc2)cc1	-54[25 µM]
O=C1C=CC(=O)N1c1cccc2cccnc12	50*
C=C1C(=O)OC2C=C(CO)CCC=C(CO)CC(OC(=O)C(C)C)C12 (stereo not given)	87*
COc1ccc(NC(=O)N(C)C[C@@H]2OCc3ccccc3-c3c(n(C)c4ccccc34)C(=O)N([C@H](C)CO)C[C@@H]2C)cc1	4
Cc1noc(C)c1CSCC(=O)N(C)CC(=O)Nc1ccc(Cl)c(Cl)c1	-3
O=C(C[C@H]1C[C@@H]2c3cc(NC(=O)c4cccnc4)ccc3O[C@@H]2[C@@H](CO)O1)NCCc1ccccc1	-13[25 µM]
CC(C)NC(=O)N(C)C[C@@H]1Oc2ccc(NS(C)(=O)=O)cc2C(=O)N(C)C[C@H]1C	5
CC=Cc1ccc2n(c1=O)C[C@@H]1N[C@H]2[C@H](C(=O)NC2CCCCC2)[C@H]1CO (mixture of isomers)	-2
COCc1nnc(NC(=O)C2CC(=O)N(c3ccc(C)c(Cl)c3)C2)s1 (stereo not given)	1
CC(C)C1CC(N(C)C)=CC(=S)N1 (stereo not given)	30*
N#C[C@H]1[C@@H](c2ccccc2)[C@H](CO)N1C(=O)c1cccnc1	2
Cc1ccc(NC(=O)c2cc(-c3ccccc3)nn2-c2ccccc2)cc1	-3
N#C[C@@H]1[C@H](c2ccc(C#Cc3ccccc3F)cc2)[C@H](CO)N1C(=O)C1CCCC1	1
c1ccc(C(O[C@@H]2CCCN(CCc3ccc4c(c3)OCO4)C2)c2ccccc2)cc1	-8[25 µM]
C[C@H]1CN(C)C(=O)c2cccc(NS(C)(=O)=O)c2O[C@@H]1CN(C)S(C)(=O)=O	19
